In PubChem BioAssay (EPA / NIEHS):
Results filed as inconclusive are left out. Active and inactive are the calls of the source. The calls were made as follows, unless noted: active = hit-call score of the fitted dose curve at least 0.9, where 1 is the maximum; inconclusive = response in the unintended direction; inactive = score below 0.9.

Legend:
[1] = Tanguay_ZF_120hpf_TR_legacy: (Legacy) Oregon State University Tanguay Lab 120 Hour Post-fertilization zebrafish Assay for Touch Response (AID 2283667)
In short: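 Binary touch-response endpoint in larvae at 120 hpf after static waterborne exposure from embryo stage (28°C, 0.64% DMSO vehicle, 5 uM trimethyltin chloride as positive control); embryos dead at 24 or 120 hpf excluded; fitted as gain versus DMSO.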

[2] = Tanguay_ZF_120hpf_ActivityScore_legacy: (Legacy) Oregon State University Tanguay Lab 120 Hour Post-fertilization zebrafish Assay Score for Activity (AID 2283742);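 as to AC50: dechorionated Tropical 5D wild-type zebrafish embryos held singly per well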
In short: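 Binary scoring of mortality and morphology by brightfield at 24 and 120 hpf, summarised into one activity score from 18 components relative to DMSO. Wild-type Tropical 5D zebrafish, chorion removed at 4 hpf, static exposure 6–120 hpf, 28 °C.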

[3] = CEETOX_H295R_MTT_cell_viability: Viability Assessment in the CeeTox HT-H295R MTT Assay (AID 2283718; active = hit-call score of the fitted dose curve at least 0.9, where 1 is the maximum; inactive = score below 0.9;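 also: curve fitted both ways so AC50 may mark viability loss or gain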)
In short: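 MTT reduction (0.5 mg/ml, 4 h at 37 C; absorbance at 570 and 650 nm) gave viability as background-corrected percent change versus controls. H295R cells had 48 h forskolin (10 uM) prestimulation, then 48 h chemical exposure at 0.1% DMSO.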

CN(C)C(=O)NC1(c2ccccc2)CCN(CC[C@@]2(c3ccc(F)c(F)c3)CN(C(=O)c3ccccc3)CCO2)CC1
outcome [1]: inactive
outcome [2]: inactive

CC(=O)O
outcome [1]: inactive
outcome [2]: inactive

CC(=O)OCC(COC(C)=O)OC(C)=O
outcome [2]: inactive

CCCCC(CC)COC(=O)CCCCCCCC(=O)OCC(CC)CCCC (configuration not stated)
outcome [1]: inactive
outcome [2]: inactive

C/C=C/c1ccc(OC)cc1
outcome [2]: inactive

CCCC(=O)O
outcome [1]: inactive
outcome [2]: inactive

CC(=O)OC1CC(C)OC(C)O1 (configuration not stated)
outcome [1]: inactive
outcome [2]: inactive

COC(=O)CCC(=O)OC
outcome [1]: inactive
outcome [2]: inactive

O=C(N[C@@H](c1ccccc1)[C@@H]1CCCCN1)c1cccc(C(F)(F)F)c1Cl
outcome [1]: inactive
AC50 [2]: 53.2 µM (active)

CCCCOC(=O)CCCCC(=O)OCCCC
outcome [1]: inactive
outcome [2]: inactive

C=CCc1ccc(OC)c(OC)c1
AC50 [3]: 0.102 µM (active)
outcome [2]: inactive

CC(C)c1cccc(C(C)C)c1
outcome [1]: inactive
outcome [2]: inactive
